Compound activity (PubChem)
The list is not random: actives were taken first. Their share in the collection is about 1.5%.
GLD-1 TGE inh: GLD-1-TGE RNA interaction inhibition (C. elegans); Q17339; purified GLD-1 + fluorescein TGE RNA, fluorescence polarization; inhibition, % at 5.96 µM; hit rate 0.44% among 320,000; AID 2280;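 active means percent inhibition above a per-plate cutoff, the plate mean of test compounds plus 3 SD, cut at about 30% in these data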;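 further: 0% = DMSO wells with GLD-1 and probe and 100% = wells lacking GLD-1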
MEX-5 binding: C. elegans MEX-5 TCR-2 RNA binding activity; activity score (negative = inhibition of binding), % at 10 µM; Q9XUB2; MEX-5/FITC-TCR2 RNA binding, fluorescence polarization; active compounds read low; AID 1832; hit rate 0.38% among 300,000;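 active means inhibition past about -25% in most replicates, and total fluorescence under double the plate's negative control median, limit read from the data; inconclusive means replicates evenly split on the limit, or fluorescence at least double controls; inactive means too little inhibition in most replicates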;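 further: 0% = DMSO and -100% = 5 µM competing unlabeled TCR2 RNA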
BCLXL inh: Bcl-xL (human) inhibition; Q07817; GST-Bcl-xL / FITC-Bim BH3 peptide fluorescence polarization; inhibition, % at 10.9 µM; hit rate 0.7% among 320,000;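 active means inhibition above the mean of all tested compounds plus 3 SD, cutoff set per campaign, cut at about 30% in these data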;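 further: 0% = DMSO wells and 100% = unlabeled Bim-BH3 peptide competitor; inhibitors lower millipolarization by displacing the labeled peptide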
MCL1-BIM inh: MCL1-BIM-BH3 interaction inhibition (human) | GST-MCL1 / FITC-Bim-BH3 fluorescence polarization | inhibition, % at 10.9 µM | hit rate 0.68% among 320,000 | AID 2057;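 active means inhibition above the mean inhibition of all tested compounds plus 3 SD, set per campaign, cut at about 40% in these data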;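 further: 0% = DMSO wells and 100% = unlabeled Bim-BH3 peptide control; higher means more loss of mP so more displacement of Bim peptide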
E coli Lon inh: inhibits E. coli Lon protease | P0A9M0 | purified E. coli Lon protease, fluorescence polarization | inhibition, % at 7.94 µM | hit rate 0.42% among 360,000; in the data active means inhibition above about 13%, passing the limit was not always enough;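 further: 0% = enzyme with probe and DMSO and 100% = no enzyme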
Target sequence (P0A9M0 whole entry, looked up): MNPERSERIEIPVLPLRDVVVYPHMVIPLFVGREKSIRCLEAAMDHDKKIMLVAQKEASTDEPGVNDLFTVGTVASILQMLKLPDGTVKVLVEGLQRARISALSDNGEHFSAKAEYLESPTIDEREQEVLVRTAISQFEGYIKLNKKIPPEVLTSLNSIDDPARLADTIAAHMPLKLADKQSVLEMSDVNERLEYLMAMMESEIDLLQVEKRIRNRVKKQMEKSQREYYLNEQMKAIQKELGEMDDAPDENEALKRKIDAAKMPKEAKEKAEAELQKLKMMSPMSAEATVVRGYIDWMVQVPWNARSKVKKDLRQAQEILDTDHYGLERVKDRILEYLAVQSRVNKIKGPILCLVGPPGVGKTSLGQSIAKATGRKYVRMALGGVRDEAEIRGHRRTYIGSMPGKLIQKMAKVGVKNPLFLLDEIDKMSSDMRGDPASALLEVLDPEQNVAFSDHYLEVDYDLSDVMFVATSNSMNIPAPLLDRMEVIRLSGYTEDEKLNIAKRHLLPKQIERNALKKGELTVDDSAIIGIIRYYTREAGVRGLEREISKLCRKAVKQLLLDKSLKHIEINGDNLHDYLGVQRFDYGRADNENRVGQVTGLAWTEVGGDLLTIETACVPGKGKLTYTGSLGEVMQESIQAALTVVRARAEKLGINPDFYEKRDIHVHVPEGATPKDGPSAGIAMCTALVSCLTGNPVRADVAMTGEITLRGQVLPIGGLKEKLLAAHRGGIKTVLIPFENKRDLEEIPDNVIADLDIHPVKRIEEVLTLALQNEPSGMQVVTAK
EBV gp42 inh: blocks Epstein-Barr virus glycoprotein 42 binding. Q1HVG2. Fluorescence polarization binding assay, mP read-out. inhibition, % (tested at 21.74 µM). hit rate 0.42% among 220,000. AID 1085; in the data active means inhibition above about 50%
Bcl-xL conf: Bcl-xL (human) inhibition, MCL1 counter-screen confirmation. shares compounds with MCL1-BIM inh. GST-Bcl-xL / FITC-Bim BH3 peptide FP binding. inhibition, % at 10.9 µM. hit rate 54% among 1,700;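 active means inhibition above a cutoff equal to the mean inhibition of all tested compounds plus 3 SD, cut at about 30% in these data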;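 further: 0% = DMSO wells and 100% = unlabeled Bim BH3 control peptide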
MCL1 inh confirm: MCL1-BIM-BH3 interaction inhibition, confirmation; shares compounds with MCL1-BIM inh; GST-MCL1 / FITC-Bim-BH3 fluorescence polarization; inhibition, % at 10.9 µM; hit rate 61% among 1,700; AID 2168;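 active means inhibition above the average of all tested compounds plus 3 SD, cut at about 40% in these data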;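 further: 0% = DMSO wells and 100% = unlabeled Bim-BH3 control peptide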
Numbers without * were called inactive.

Results for Cc1cc(C(=O)NN)c(Cl)cc1Cl ?
GLD-1 TGE inh: -4.4; MEX-5 binding: 0.0; BCLXL inh: -2.0; MCL1-BIM inh: -0.5; E coli Lon inh: 6.3; EBV gp42 inh: -13.8

How did Cc1ccc(/C=C/C(=O)NCc2ccccn2)o1 do in these assays?
GLD-1 TGE inh: 6.5; MEX-5 binding: -8.3; BCLXL inh: 22.7; MCL1-BIM inh: 40.8*; E coli Lon inh: 0.9; EBV gp42 inh: 27.7; Bcl-xL conf: 20.8; MCL1 inh confirm: 51.4*

How did Cc1ccc(S(=O)(=O)N(C(=O)c2ccco2)c2cc3sc(=O)oc3c3ccccc23)cc1 do in these assays?
GLD-1 TGE inh: 0.1; MEX-5 binding: -3.5; BCLXL inh: 14.2; MCL1-BIM inh: 43.6*; E coli Lon inh: -5.6; EBV gp42 inh: -8.6; Bcl-xL conf: 14.6; MCL1 inh confirm: 10.4

How did Cc1ccc(Nc2c([N+](=O)[O-])ccc3nonc23)c(C)c1 do in these assays?
GLD-1 TGE inh: -1.4; MEX-5 binding: 0.1; BCLXL inh: 46.4*; MCL1-BIM inh: 6.5; E coli Lon inh: -3.0

Results for O=C1C2CC=C(Cl)CC2C(=O)N1CCCCCCN1C(=O)C2CC=C(Cl)CC2C1=O (stereo unspecified) ?
GLD-1 TGE inh: 14.9; MEX-5 binding: -28.4*; BCLXL inh: 29.9; MCL1-BIM inh: 40.2*; E coli Lon inh: 31.8; EBV gp42 inh: 63.4*; Bcl-xL conf: 32.7*; MCL1 inh confirm: 55.1*

How did O=C1C(=Cc2cccn2-c2ccc(O)cc2)C(=O)c2ccccc21 do in these assays?
GLD-1 TGE inh: 60.8*; MEX-5 binding: 0.1; BCLXL inh: 169.1*; MCL1-BIM inh: 199.4*; E coli Lon inh: 11.0; EBV gp42 inh: 82.4*; Bcl-xL conf: 151.8*; MCL1 inh confirm: 190.3*

Results for COc1ccccc1NC(=S)NNC(=O)c1cc(C)nn1C ?
GLD-1 TGE inh: -0.5; MEX-5 binding: -16.3; BCLXL inh: 8.3; MCL1-BIM inh: 5.6; E coli Lon inh: -7.0; EBV gp42 inh: -16.8

Results for COC(=O)CCC(=O)OC1(C)C(=O)C=C2C=C(C3CC3)N(C3CC3)C=C2C1=O (stereo unspecified) ?
GLD-1 TGE inh: 15.8; MEX-5 binding: -2.1; BCLXL inh: 22.1; MCL1-BIM inh: 28.6; E coli Lon inh: 5.9; EBV gp42 inh: 15.9

What do the screens show for `O=C(COC(=O)/C=C/c1ccc(Br)o1)Nc1ccc2[nH]c(=O)[nH]c2c1`?
GLD-1 TGE inh: 8.4; MEX-5 binding: 4.2; BCLXL inh: 14.2; MCL1-BIM inh: 67.9*; E coli Lon inh: -13.7; Bcl-xL conf: 8.0; MCL1 inh confirm: 63.4*

How did CCC(=O)Nc1ccc2nc3c(=O)[nH]c(=S)[nH]c3nc2c1 do in these assays?
GLD-1 TGE inh: 16.0; MEX-5 binding: -46.4*; BCLXL inh: 61.3*; MCL1-BIM inh: 98.0*; E coli Lon inh: 9.9; Bcl-xL conf: 107.2*; MCL1 inh confirm: 160.6*

What do the screens show for `CCC(C)Sc1ccc(-c2nc3ccc(C)cn3c2NC2CCCCC2)cc1` (stereo unspecified)?
GLD-1 TGE inh: 15.3; MEX-5 binding: -3.5; BCLXL inh: 47.6*; MCL1-BIM inh: 48.0*; Bcl-xL conf: 18.4; MCL1 inh confirm: 16.4

What do the screens show for `COc1cccc2c(=O)c3cccc(N)c3[nH]c12`?
GLD-1 TGE inh: 12.8; MEX-5 binding: -4.5; BCLXL inh: 62.6*; MCL1-BIM inh: 86.9*; E coli Lon inh: 7.5; EBV gp42 inh: -10.0; Bcl-xL conf: 44.0*; MCL1 inh confirm: 42.1*

What do the screens show for `CCOP1(=O)OCC2OC(n3cnc4c(N)ncnc43)C(O)C2O1` (stereo unspecified)?
GLD-1 TGE inh: 1.3; MEX-5 binding: 0.6; BCLXL inh: 2.1; MCL1-BIM inh: -4.0; E coli Lon inh: 3.0; EBV gp42 inh: -12.3

How did CCOC(=O)N1CCC(N2CCCC(CO)(Cc3cccc(OC)c3)C2)CC1 (stereo unspecified) do in these assays?
GLD-1 TGE inh: -1.0; MEX-5 binding: 1.6; BCLXL inh: 4.1; MCL1-BIM inh: 10.2; E coli Lon inh: -2.8; EBV gp42 inh: -4.5

Results for CCN1C(c2ccc(F)cc2)=CS/C1=C(/C#N)c1nnc2n1-c1ccccc1SC2 ?
E coli Lon inh: -10.9

Results for CSCCC1NC(=O)N(C(C)C(=O)Nc2cc(Cl)cc(Cl)c2)C1=O (stereo unspecified) ?
GLD-1 TGE inh: 7.8; MEX-5 binding: 3.3; BCLXL inh: 4.3; MCL1-BIM inh: 7.7; E coli Lon inh: -2.9; EBV gp42 inh: -1.7

How did CNc1ccccc(-c2ccc3cc4c(cc3n2)OCO4)c1=O do in these assays?
GLD-1 TGE inh: 13.9; MEX-5 binding: -12.6; BCLXL inh: 91.3*; MCL1-BIM inh: 114.0*; E coli Lon inh: 11.6; EBV gp42 inh: 16.7; Bcl-xL conf: 34.4*; MCL1 inh confirm: 33.0

Results for FC(F)(F)c1cccc(-n2c(Cn3nnc4ccccc43)n[nH]c2=S)c1 ?
GLD-1 TGE inh: 7.1; MEX-5 binding: 1.4; BCLXL inh: -12.1; MCL1-BIM inh: -12.1; E coli Lon inh: 0.6; EBV gp42 inh: -11.1

What do the screens show for `COC(=O)CCC(=O)OC1(C)C(=O)C=C2C=C(C3CC3)N(c3ccc(CO)cc3)C=C2C1=O` (stereo unspecified)?
GLD-1 TGE inh: 45.0*; MEX-5 binding: -36.4*; BCLXL inh: 63.5*; MCL1-BIM inh: 93.8*; Bcl-xL conf: 46.1*; MCL1 inh confirm: 64.4*

What do the screens show for `Cc1nc2ccccc2c(=O)n1CCCN1CCOCC1`?
GLD-1 TGE inh: -1.3; MEX-5 binding: -1.4; BCLXL inh: 0.3; MCL1-BIM inh: -2.9; E coli Lon inh: 3.1; EBV gp42 inh: -5.7

What do the screens show for `Cc1cc(=O)n(CCO)c(O)c1C#N`?
GLD-1 TGE inh: 26.3; MEX-5 binding: -9.6; BCLXL inh: 12.4; MCL1-BIM inh: 10.1; E coli Lon inh: -1.0; EBV gp42 inh: -1.6

What do the screens show for `O=C1C(Cl)=C(NC(=O)c2ccccc2)C(=O)C(Cl)=C1NC(=O)c1ccccc1`?
GLD-1 TGE inh: 22.0; MEX-5 binding: -85.5*; BCLXL inh: 36.4*; MCL1-BIM inh: 56.5*; E coli Lon inh: 18.9; Bcl-xL conf: 53.8*; MCL1 inh confirm: 57.3*

How did O=C(NCc1ccccn1)C1Nc2ccc(C(F)(F)F)cc2C2C=CCC12 (stereo unspecified) do in these assays?
GLD-1 TGE inh: -9.8; MEX-5 binding: -2.0; BCLXL inh: 3.6; MCL1-BIM inh: 2.5; E coli Lon inh: -0.2

What do the screens show for `COc1ccccc1Cn1c(=S)[nH]c2cc(C(=O)N3CCCC3)ccc2c1=O`?
GLD-1 TGE inh: 1.7; MEX-5 binding: 1.5; BCLXL inh: -4.7; MCL1-BIM inh: -5.9; E coli Lon inh: -3.5
